In PubChem BioAssay (Tox21):
Inconclusive results are not listed. Where a call stands in place of a potency, no number is given. The source made the active and inactive calls. Calls come from the whole dose curve.

Target: 5-hydroxytryptamine receptor 2A (Homo sapiens) (UniProt P28223)
Assay: 5-hydroxytryptamine receptor 2A (HTR2A) small molecule antagonists, cell-based qHTS assay (AID 1963586); note: nearly all actives have a fitted effect of over 45% in size
Settings: HTR2A-CHO cells, DOI-induced calcium flux, fluorescence; series mostly up to 61.5 µM
Description: National Center for Advancing Translational Sciences [NCATS]
Division of Preclinical Innovation [DPI]
U.S. Environmental Protection Agency [EPA]
National Institutes of Environmental Health Sciences [NIEHS]
National Toxicology Program [NTP]
U.S. Food and Drug Administration [FDA]
The HTR2A receptor is a subtype of the 5-HT2 receptor that belongs to the serotonin receptor family and is a G protein-coupled receptor (GPCR). The HTR2A-CHO cell line stably expressing human 5-hydroxytryptamine receptor 2A (HTR2A) can be used for screening antagonists of interactions between 5-HT2 and its ligands. The HTR2A-CHO calcium flux assay is a homogeneous fluorescence-based assay for detecting the intracellular calcium level using FDSS kinetic plate reader system.
Tox21 Assay Protocol Summary:
HTR2A-CHO cells were dispensed at 2000 cells/3uL/well in 1536-well black-clear bottom plates using a Multidrop Dispenser. After the assay plates were incubated at a 37 C/5% CO2 incubator for 18 h, 3 uL of Dye Loading Buffer was transferred to the assay plate by a Flying Reagent Dispenser. The assay plates were incubated at 37 C for 1h. For antagonist mode, 23 nL of compounds dissolved in DMSO, positive controls or DMSO only was transferred to the assay plate by a pin tool. After 5 min incubation at room temperature, 1.5 uL of 4-Iodo-2,5-dimethoxy-alpha-methylbenzeneethanamine hydrochloride (DOI) at 4nM was added to each well. The fluorescence intensity in the plates was measured using FDSS 7000EX kinetic plate reader for 3 min at 1 sec intervals.
Potency is the fitted concentration of half-maximal effect.

5-hydroxytryptamine receptor 2A (Homo sapiens), sequence (P28223 whole entry, looked up): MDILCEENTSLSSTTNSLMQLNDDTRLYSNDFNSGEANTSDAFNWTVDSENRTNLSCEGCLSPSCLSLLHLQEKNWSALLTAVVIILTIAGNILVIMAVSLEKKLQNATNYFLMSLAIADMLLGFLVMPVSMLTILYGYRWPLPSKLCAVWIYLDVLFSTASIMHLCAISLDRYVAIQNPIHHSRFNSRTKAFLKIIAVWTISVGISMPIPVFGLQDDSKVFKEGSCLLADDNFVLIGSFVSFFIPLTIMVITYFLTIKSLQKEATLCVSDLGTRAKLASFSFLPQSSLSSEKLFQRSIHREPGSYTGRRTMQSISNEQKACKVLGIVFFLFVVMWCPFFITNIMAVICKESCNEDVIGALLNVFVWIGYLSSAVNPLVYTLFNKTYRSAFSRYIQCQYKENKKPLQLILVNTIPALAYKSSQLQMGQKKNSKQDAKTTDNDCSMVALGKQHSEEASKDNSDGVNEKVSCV

SMILES | Potency
C1CCC(C2CCCCC2)CC1 | inactive
SCc1ccco1 | inactive
[C-]1=CC=CC1.[Cl][Zr+2][Cl].c1cc[cH-]c1 | inactive
CCC#N | inactive
O=C(C(Cl)(Cl)Cl)C(Cl)(Cl)Cl | inactive
O=C(O)C(O)C(O)C(=O)O (stereo not given) | inactive
CSc1ccc(C(=O)C(C)(C)N2CCOCC2)cc1 | inactive
Oc1ccc(Cl)c(Cl)c1Cl | inactive
O=C(CCCCl)c1ccc(F)cc1 | inactive
CSC1=N[C@@](C)(c2ccccc2)C(=O)N1Nc1ccccc1 | inactive
O=C(Nc1ccccc1)Nc1cnns1 | inactive
Cc1cccc(OP(=O)(Oc2cccc(C)c2)Oc2cccc(C)c2)c1 | inactive
CCOP(=S)(Oc1cnc(C(C)(C)C)nc1)OC(C)C (stereo not given) | inactive
O=S(=O)(NS(=O)(=O)C(F)(F)F)C(F)(F)F | inactive
CC(C)[C@@H](Nc1ccc(C(F)(F)F)cc1Cl)C(=O)OC(C#N)c1cccc(Oc2ccccc2)c1 (stereo not given in full) | inactive
CCCCCOC(=O)c1ccccc1C(=O)OCCCCC | inactive
C=CC(=O)[O][Sn]([CH2]CCC)([CH2]CCC)[CH2]CCC | 3750 nM (active)
Clc1ccccc1-c1ccccc1Cl | 47900 nM (active)
C=CCOC(=O)C(C)(C)OC(=O)c1cc(-n2c(=O)cc(C(F)(F)F)n(C)c2=O)ccc1Cl | inactive
COC(=O)C(C)N(C(=O)c1ccco1)c1c(C)cccc1C (stereo not given) | inactive

SMILES | Potency
COC(=O)C1=CCCN(C)C1 | inactive
Cn1sc(Cl)cc1=O | inactive
COC1CC(=C(c2cccs2)c2cccs2)C[N+](C)(C)C1 (stereo not given) | inactive
O=C1C(I)=CC(=C(c2cc(I)c(O)c(I)c2)c2ccccc2C(=O)O)C=C1I | inactive
C=C(C)CN(CC)c1c([N+](=O)[O-])cc(C(F)(F)F)cc1[N+](=O)[O-] | inactive
C(COCC1CO1)OCC1CO1 (stereo not given) | inactive
CN1[C@@H]2CC[C@H]1CC(O)C2 (stereo not given in full) | inactive
CCOP(=S)(OCC)SCS(=O)(=O)CC | inactive
CCOP(=S)(NC(C)C)Oc1ccccc1C(=O)OC(C)C (stereo not given) | inactive
c1ccc2nc(N3CCNCC3)ccc2c1 | 3.3 nM (active)
CON(C)C(=O)Nc1ccc(Br)c(Cl)c1 | inactive
COc1cc(OC)c(OC)cc1C=O | inactive
CC1=C(C(=O)Nc2ccccc2)S(=O)(=O)CCO1 | inactive
CC(=O)O.CC(=O)O.CC(=O)O.CC(=O)O.CC(=O)O.CC(=O)O.CC(=O)O.O.O.[Cr].[Cr].[Cr] | inactive
CCOC(C(=O)OCCN(C)C)(c1ccccc1)c1ccccc1 | inactive
Fc1ccc(C(OCCN2CCN(CCCc3ccccc3)CC2)c2ccc(F)cc2)cc1 | 1300 nM (active)
ClCCCCBr | inactive
O=[N+]([O-])c1cc(C(F)(F)F)cc([N+](=O)[O-])c1Cl | inactive
N#C/C=C/c1ccccc1 | inactive
[O]=[Cd] | inactive
